Test results taken from PubChem BioAssay AID1233 (SRMLSC, 2008).
Results with a measured potency or affinity are listed apart. Active and inactive are the calls of the source.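 Rule for the calls: active = a dose-response curve fit returns a half-maximal inhibitory concentration, extrapolated values included; inactive = the fit returns no such concentration.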

Molecular target: HMG-CoA reductase [Enterococcus faecalis] (UniProt Q9FD70)
Test: inhibitors of E. faecalis class II HMGR, confirmation, biochemical, Enterococcus faecalis (AID 1233)

SMILES | outcome
Cc1ccc(C)c(N=Cc2ccc(-c3ccc([N+](=O)[O-])cc3)o2)c1 | inactive
CN(C)S(=O)(=O)N1CCN(S(=O)(=O)N2CCOCC2)CC1 | inactive
Cc1c(NC2(c3nnnn3-c3ccc(Br)cc3)CCCCC2)c(=O)n(-c2ccccc2)n1C | inactive
Cc1cc(C)nc(NC(=O)CCCC(=O)O)c1 | inactive
COc1ccc(N2C(=O)CS/C2=C\[N+](=O)[O-])cc1 | inactive
Cn1c(CN2CCCC2)c(C#N)c2ccccc21 | inactive
CN(C)C(=O)CSc1n[nH]c(=O)[nH]c1=O | inactive
CSc1ccc(C2CC(=O)Nc3nc(SC)[nH]c(=O)c32)cc1 (configuration not stated) | inactive
COc1cc(SC)ccc1C(=O)NCc1ccc(C)cc1 | inactive
O=C(COC(=O)c1ccncc1)Nc1ccccc1 | inactive
C=CCn1c(C)c(C(C)=O)c(N2CCCC2)nc1=S | inactive
CN(C)S(=O)(=O)c1cccc(C(=O)Nc2ccc(S(=O)(=O)N3CCCC3)cc2)c1 | inactive
CCc1cccc2c(C#N)cn(CCOc3ccccc3OC)c12 | inactive
CN(CCC#N)C(=O)COC(=O)c1ccc(Cl)c(S(=O)(=O)N(C)c2ccccc2)c1 | inactive
Brc1c(NC2=NCCN2)ccc2nccnc12 | inactive
COc1ccc(/C=N/Nc2nccnc2Cl)c(OC)c1 | inactive
CCc1c(C#N)c(N)nc(SCC(=O)OCc2ccccc2)c1C#N | inactive
CCN(CC)c1ccc(-c2n[nH]c(=S)n2-c2ccccc2C)cc1 | inactive
O=C(/C=C/c1cccs1)c1ccc(NC(=O)c2ccccc2F)cc1 | inactive
O=C(Nc1ccccn1)c1cccc(S(=O)(=O)N2CCOCC2)c1 | inactive
CCCc1nc(NCc2ccccn2)c2nnn(Cc3ccccc3F)c2n1 | inactive
Cc1ccc2nc(-c3sc4nc(C)ccc4c3N)[nH]c2c1 | inactive
CCOc1cccc2cc(C(N)=O)c(=NCc3ccccc3)oc12 | inactive
Cc1ccc(C(=O)O)cc1S(=O)(=O)N1CCC(C(=O)O)CC1 | inactive
CCn1c2ccccc2c2cc(CNCc3ccc(OC)cc3OC)ccc21 | inactive
COc1ccc(-c2[nH]nc3c2C(c2ccsc2)C(C#N)=C(N)O3)cc1 (configuration not stated) | inactive

SMILES | outcome
Cc1ccc(NC(=O)c2ccc3nc[nH]c3c2)c(O)c1 | inactive
C=CCNC(=O)C(C#N)c1nc2ccccc2nc1N1CCCCCC1 (configuration not stated) | inactive
CCc1ccc(NC(=O)CSCc2ccc(C(=O)O)cc2)cc1 | inactive
CO/N=C/c1ccc(N2CCCC2)c([N+](=O)[O-])c1 | inactive
Cc1cc(N2C(=O)C(O)=C(C(=O)c3ccco3)C2c2cccnc2)no1 (configuration not stated) | inactive
O=C(Cn1cccc1C(=O)c1ccccc1)NCc1ccco1 | inactive
CC1=CC(C)C(C(=O)O)C(C(=O)O)C1 (configuration not stated) | inactive
COc1cc(/C=C2/C(=O)ON=C2C)ccc1OCc1cccc(F)c1 | inactive
Cc1ccccc1-c1oc(C)c(C)[n+]1[O-] | inactive
COc1ccc2c(c1)c(=O)c(C(=O)c1ccccc1)cn2Cc1ccc(C)cc1 | inactive
O=C1NC(=O)/C(=C/C(=O)N2CCOCC2)S1 | inactive
COc1ccc(Cn2c(=O)sc3ccccc3c2=O)cc1 | inactive
COc1cccc(NC(=O)c2ccc3snnc3c2)c1 | inactive
O=C(c1ccco1)N1CCCN(Cc2cn[nH]c2-c2ccc(-c3ccccc3)cc2)CC1 | inactive
CCn1c2ccccc2c2cc(NC(=O)CSc3nnc(-c4ccc(OC)c(OC)c4)n3N)ccc21 | inactive
COc1ccc(-c2cc(C(=O)Nc3c(C)nn(Cc4ccc(Cl)cc4)c3C)no2)cc1 | inactive
CCCCC(=O)Nc1cc(OCC)c(NC(=S)NC)cc1OCC | inactive
CC(C)NC(=O)CSc1nc2ccccc2n1CC(=O)N(C(C)C)C(C)C | inactive
CC(=O)Nc1ccc(C(=O)CSc2nnc(Cc3ccccc3)o2)cc1 | inactive
O=C(C1c2ccccc2C(=O)N2CCc3ccccc3C12)N1CCN(Cc2ccccc2)CC1 (configuration not stated) | inactive
Cc1cc(C)nc(N(C#N)CC(=O)N2CCC(C(N)=O)CC2)n1 | inactive
Cc1nn(-c2cc(N3CCCCCC3)ccc2[N+](=O)[O-])c(=O)c2ccccc12 | inactive
COc1cc(OC)c(C(=O)NC2CC(C)(C)NC(C)(C)C2)cc1OC | inactive
O=C(Nc1ccccc1)C(Cc1ccccc1)NC(=O)C12CC3CC(CC(C3)C1)C2 (configuration not stated) | inactive
Cc1[nH]nc2c1C(CCc1ccccc1)C(C#N)=C(N)O2 (configuration not stated) | inactive
COc1cc(C)nc(Oc2ccc(OCCOc3ccccc3)nn2)n1 | inactive
